Results with a measured potency or affinity are listed apart. Inconclusive results are not listed. Active and inactive are the calls of the source.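 The calls were made as follows: active = fitted half-maximal concentration for viability loss no higher than twice the top valid dose, in every repeat run; inconclusive = repeat runs disagree, flat partial loss, or poor curve fit; inactive = the rest.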
Assay: IOSE-T80 viability loss, PAX8-independent line – cell-based, cherry-pick, selectivity assay for PAX8 inhibitor project, dose response (AID 687032);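 also: cells exposed to compound for 96 h before reading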
Conditions: CellTiterGlo ATP luminescence, 96 h; series mostly up to 35 µM

Q: Which outcome does the source give for `COc1cccc(-c2ccc3c(c2)[C@H]2[C@H](CCN2S(=O)(=O)c2ccccc2F)[C@@H](CO)N3)c1` here?
A: inactive

Q: Which outcome does the source give for `O=C(Nc1cccc(F)c1)N1CCCCN2[C@H](CO)[C@@H](c3ccc(C#Cc4ccccc4)cc3)[C@H]2C1` here?
A: inactive

Q: Which outcome does the source give for `COc1ccc(S(=O)(=O)Nc2ccc3c(c2)C(=O)N([C@@H](C)CO)C[C@H](C)[C@@H](CN(C)C(=O)Nc2ccc(F)cc2)OCCCC[C@H](C)O3)cc1` here?
A: inactive

Q: With `C[C@@H]1CCCCO[C@H](CN(C)Cc2ccc(C(F)(F)F)cc2)[C@@H](C)CN([C@@H](C)CO)C(=O)c2cc(NC(=O)Nc3ccc(F)cc3)ccc2O1` as the molecule, how does the outcome read?
A: inactive

Q: For `C[C@@H]1CCCCO[C@H](CN(C)S(=O)(=O)c2ccc(F)cc2)[C@H](C)CN([C@@H](C)CO)C(=O)c2cc(NS(=O)(=O)c3ccc(Cl)cc3)ccc2O1`, which outcome is on record?
A: inactive

Q: Which outcome does the source give for `C#CCN(C[C@@H]1[C@@H](OC(=O)NCc2ccccc2F)[C@@H](OC(=O)NCc2ccccc2F)Cn2c(=O)ccc(=O)n21)S(=O)(=O)c1ccc(C)cc1` here?
A: inactive

Q: For `CCCC#Cc1ccc([C@@H]2[C@@H](C#N)N(C(=O)C3CCCCC3)[C@H]2CO)cc1`, which outcome is on record?
A: inactive

Q: For `C[C@H]1CCCCO[C@H](CN(C)C(=O)Nc2cccc3ccccc23)[C@@H](C)CN([C@@H](C)CO)C(=O)c2cc(NS(=O)(=O)c3ccc(Cl)cc3)ccc2O1`, which outcome is on record?
A: inactive

Q: For `C[C@@H]1CN([C@@H](C)CO)S(=O)(=O)c2ccc(C#Cc3ccncc3)cc2O[C@H]1CN(C)C(=O)Nc1ccc2c(c1)OCO2`, which outcome is on record?
A: inactive

Q: For `COc1ccccc1C#Cc1ccc2c(c1)O[C@@H](CN(C)Cc1ccncc1)[C@H](C)CN([C@@H](C)CO)S2(=O)=O`, which outcome is on record?
A: inactive

Q: With `C[C@@H]1CCCCO[C@H](CN(C)Cc2ccc(Cl)c(Cl)c2)[C@@H](C)CN([C@@H](C)CO)C(=O)c2cc(NC(=O)Nc3ccccc3)ccc2O1` as the molecule, how does the outcome read?
A: inactive

Q: Which outcome does the source give for `C[C@H]1CN([C@@H](C)CO)C(=O)Cc2cc(NC(=O)NC3CCCCC3)ccc2O[C@@H]1CN(C)Cc1ccc(-c2ccccc2)cc1` here?
A: inactive

Q: Which outcome does the source give for `C[C@@H]1CN([C@H](C)CO)C(=O)c2cc(NS(=O)(=O)c3ccc(Cl)cc3)ccc2O[C@@H](C)CCCCO[C@H]1CN(C)C(=O)Nc1ccc(C(F)(F)F)cc1` here?
A: inactive

Q: For `C[C@H](CO)N1C[C@H](C)[C@@H](CN(C)C(=O)c2ccc3c(c2)OCO3)Oc2cc(C#Cc3ccccc3F)ccc2S1(=O)=O`, which outcome is on record?
A: inactive

Q: For `C[C@@H]1CCCCO[C@H](CN(C)C(=O)Nc2cccc3ccccc23)[C@H](C)CN([C@@H](C)CO)C(=O)c2cc(NS(=O)(=O)c3ccc(Cl)cc3)ccc2O1`, which outcome is on record?
A: inactive

Q: Which outcome does the source give for `C[C@@H]1CCCCO[C@@H](CN(C)Cc2ccc(Cl)c(Cl)c2)[C@@H](C)CN([C@@H](C)CO)C(=O)c2cc(NC(=O)Nc3ccccc3)ccc2O1` here?
A: inactive

Q: For `Cc1cccc(-c2ccc(C3[C@@H]4CN(C(=O)Nc5ccc(C(F)(F)F)cc5)C[C@H]3N4)cc2)c1` (some centres not stated), which outcome is on record?
A: inactive

Q: For `C[C@H](CO)N1C[C@H](C)[C@@H](CN(C)S(=O)(=O)c2ccc(-c3ccccc3)cc2)OCc2cn(nn2)CCCC1=O`, which outcome is on record?
A: inactive

Q: With `C[C@@H]1CN([C@H](C)CO)C(=O)c2cc(NC(=O)Nc3ccc(F)cc3)ccc2O[C@@H](C)CCCCO[C@H]1CN(C)Cc1ccc(C(F)(F)F)cc1` as the molecule, how does the outcome read?
A: inactive

Q: Which outcome does the source give for `C[C@@H]1CN([C@@H](C)CO)C(=O)Cc2cc(NC(=O)CCCCCC(=O)Nc3ccccc3N)ccc2O[C@@H]1CN(C)Cc1ccc(C(F)(F)F)cc1` here?
A: inactive

Q: For `O=C(CN1C(=O)c2ccccc2S1(=O)=O)c1ccc2c(c1)OCCO2`, which outcome is on record?
A: inactive

Q: Which outcome does the source give for `COc1cc(-c2cnc3c(NC=O)cc(-c4cccc(NC(C)=O)c4)cn23)cc(OC)c1OC` here?
A: inactive

Q: Which outcome does the source give for `COc1ccc(CN(C)C[C@H]2OCCCC[C@H](C)Oc3ccc(NC(=O)Nc4ccc(C(F)(F)F)cc4)cc3C(=O)N([C@H](C)CO)C[C@H]2C)cc1` here?
A: inactive

Q: Which outcome does the source give for `CN1c2ccc(-c3cccc(C#N)c3)cc2[C@H]2[C@H](CCN2S(=O)(=O)c2ccccc2F)[C@H]1CO` here?
A: inactive

Q: For `C[C@@H]1CCCCO[C@H](CN(C)Cc2ccc(C(F)(F)F)cc2)[C@@H](C)CN([C@@H](C)CO)C(=O)c2cc(NC(=O)Cc3ccccc3)ccc2O1`, which outcome is on record?
A: inactive

Q: For `C[C@@H]1CN([C@H](C)CO)C(=O)c2cc(NC(=O)Nc3ccc(F)cc3)ccc2O[C@@H](C)CCCCO[C@@H]1CN(C)Cc1ccc(C(F)(F)F)cc1`, which outcome is on record?
A: inactive

Q: Which outcome does the source give for `COc1ccccc1C#Cc1ccc2c(c1)O[C@@H](CN(C)Cc1ccncc1)[C@H](C)CN([C@H](C)CO)S2(=O)=O` here?
A: inactive

Q: For `C[C@@H]1CN([C@H](C)CO)C(=O)c2cc(NC(=O)Nc3ccccc3)ccc2O[C@@H](C)CCCCO[C@H]1CN(C)Cc1ccc(C(F)(F)F)cc1`, which outcome is on record?
A: inactive

Q: Which outcome does the source give for `C[C@@H]1CN([C@H](C)CO)C(=O)c2cc(NC(=O)Nc3ccccc3)ccc2O[C@@H](C)CCCCO[C@@H]1CN(C)Cc1ccc(Cl)c(Cl)c1` here?
A: inactive

Q: Which outcome does the source give for `O=C(Nc1ccc(F)cc1)N1CC(=O)N2[C@@H](CO)[C@H](c3ccc(-c4ccc(F)cc4)cc3)[C@@H]2C1` here?
A: inactive

Q: With `C[C@@H]1CN([C@H](C)CO)C(=O)c2cc(NS(=O)(=O)c3ccc(F)cc3)ccc2O[C@@H](C)CCCCO[C@@H]1CN(C)Cc1ccccc1` as the molecule, how does the outcome read?
A: inactive

Q: With `COc1ccc(S(=O)(=O)N(C)C[C@@H]2OCCCC[C@H](C)Oc3ccc(NS(=O)(=O)c4ccccc4)cc3C(=O)N([C@H](C)CO)C[C@H]2C)cc1` as the molecule, how does the outcome read?
A: inactive
